Screens deposited in PubChem BioAssay by several laboratories.
MEKK3 PB1 HTS: MEKK3-MEK5 PB1 interaction, increase or decrease; binding response (% of control), % at 10 µM; AID 1529; Q99759; bead-based flow cytometry, Alexa488-MEK5 binding to MEKK3; actives lie on both sides; 0 = blocked by unlabeled MEK5, 100 = vehicle; 290,000 compounds, 1.4% hits;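 active = binding response more than 3 SD above or below the average of its plate-row segment, actives on both sides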;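 note: Alexa488 bead fluorescence after subtracting the streptavidin-only scavenger bead signal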
ATG4B inhibitor: ATG4B (human) cysteine protease inhibition | Q9Y4P1 | ATG4B cleavage of LC3-PLA2, NBD-HPC fluorescence, 1 h | inhibition, % at 8.33 µM | 340,000 compounds, 0.51% hits; in the data active = inhibition above about 40%
MEKK2mut PB1 HTS: signal of MEK5 binding to mutant human MEKK2 PB1 domain; percent response, % at 10 µM; bead flow cytometry, Alexa488-MEK5 binding to MEKK2 mutant; 290,000 compounds, 0.35% hits; in the data active = percent response above about 24%, passing the limit was not always enough
UBC13 inh: blocks human UBC13 polyubiquitin chain formation; P61088; TR-FRET; inhibition, % at 20 µM; 330,000 compounds, 0.47% hits; AID 485273; in the data active = inhibition above about 45%, passing the limit was not always enough
PREPL inhibitor: inhibitors of human prolyl oligopeptidase-like enzyme PREPL; 320,000 compounds, 0.68% hits; Q4J6C6; inhibition, % at 5.96 µM; recombinant PREPL, fluorescence polarization activity-based probe; in the data active = inhibition above about 43%;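 note: 0% = enzyme with DMSO and 100% = wells lacking enzyme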
Target sequence (Q4J6C6 whole entry, looked up): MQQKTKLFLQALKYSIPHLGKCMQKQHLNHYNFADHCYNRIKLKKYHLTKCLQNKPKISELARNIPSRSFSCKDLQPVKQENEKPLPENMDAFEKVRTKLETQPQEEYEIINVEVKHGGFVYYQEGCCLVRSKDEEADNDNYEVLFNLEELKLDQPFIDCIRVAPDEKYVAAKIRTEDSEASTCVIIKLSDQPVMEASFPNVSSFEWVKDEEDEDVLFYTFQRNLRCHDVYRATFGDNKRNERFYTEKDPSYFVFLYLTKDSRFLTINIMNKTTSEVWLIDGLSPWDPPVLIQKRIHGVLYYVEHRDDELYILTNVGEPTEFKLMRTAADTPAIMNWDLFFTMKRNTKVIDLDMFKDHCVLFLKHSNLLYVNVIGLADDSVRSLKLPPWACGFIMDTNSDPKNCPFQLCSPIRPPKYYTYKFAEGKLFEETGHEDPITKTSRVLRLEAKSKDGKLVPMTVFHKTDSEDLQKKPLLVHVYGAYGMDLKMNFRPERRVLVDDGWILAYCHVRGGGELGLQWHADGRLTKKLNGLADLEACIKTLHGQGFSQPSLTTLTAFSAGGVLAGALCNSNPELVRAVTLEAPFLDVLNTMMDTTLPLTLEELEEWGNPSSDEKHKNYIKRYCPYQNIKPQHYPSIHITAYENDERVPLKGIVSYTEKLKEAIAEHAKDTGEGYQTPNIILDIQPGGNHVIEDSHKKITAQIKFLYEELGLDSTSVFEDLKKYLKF
MEKK2 WT-MEK5: raises or lowers MEK5 binding to wildtype human MEKK2 PB1 domain; Q9Y2U5; bead flow cytometry, Alexa488-MEK5 binding to MEKK2 WT; actives lie on both sides; binding response (% of control), % at 10 µM; 290,000 compounds, 1.1% hits; in the data active = binding response below about 67% or above about 130%
MEKK2wt confirm: raises or lowers MEK5 binding to wildtype human MEKK2, retest | shares compounds with MEKK3 PB1 HTS | bead flow cytometry, Alexa488-MEK5 binding to MEKK2 WT; actives lie on both sides | binding response (% of control), % at 10 µM | 5,900 compounds, 2.4% hits | AID 1892; in the data active = binding response below about 16% or above about 210%; inactive = in between
MEKK2mut-MEK5: signal of MEK5 binding to mutant human MEKK2, retest; shares compounds with MEKK3 PB1 HTS; bead flow cytometry, Alexa488-MEK5 binding to MEKK2 mutant; percent response, % at 10 µM; 5,900 compounds, 2% hits; in the data active = percent response mostly above about 71%, no sharp cut-off; inactive = mostly below about 38%;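 note: higher means compound restores mutant binding toward wildtype level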
MEKK3-MEK5 inh: confirmation of inhibitors of MEK5 binding to human MEKK3; shares compounds with MEKK3 PB1 HTS; bead flow cytometry, Alexa488-MEK5 binding to MEKK3; stronger effect = lower value; binding response (% of control), % at 10 µM; 5,900 compounds, 1.8% hits; AID 1894;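 active = binding response below 72% of control, or above a set upper limit, though filed actives all read lower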;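 note: 100% = DMSO only wells and 0% = binding blocked by excess unlabeled MEK5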
Starred values were filed as active, the others as inactive; / = not tested or not shown; [ ] = remark or other dose. The list is not random: actives were taken first. Their share in the collection is about 3.1%.

SMILES | MEKK3 PB1 HTS | ATG4B inhibitor | MEKK2mut PB1 HTS | UBC13 inh | PREPL inhibitor | MEKK2 WT-MEK5 | MEKK2wt confirm | MEKK2mut-MEK5 | MEKK3-MEK5 inh
COC/C=C/C1=CC2=CC(=O)C(C)(OC(=O)c3ccco3)C(=O)C2=CO1 (stereo unspecified) | 83.0 | / | -9.0 | -46.0 | 14.1 | 72.0*[inhibitor] | 93.0 | -4.0 | 99.0
O=C(/C=C/c1c(F)cccc1Cl)Nc1ncccn1 | 98.0 | 0.9 | -1.0 | -9.4 | 7.8 | 97.0 | / | / | /
CC(C)CN1CCNC(=O)C1CC(=O)NCCc1ccc(C(F)(F)F)cc1 (stereo unspecified) | 104.0 | 3.4 | 36.0 | 4.0 | 5.5 | 160.0* | 113.0 | 5.0 | 102.0
COc1cccc(/C=N/NC(=O)Cn2ccnc2C)c1 | 142.0* | 0.9 | 0.0 | 12.7 | 1.4 | 106.0 | 87.0 | -5.0 | 91.0
CCN(CC)CCCCN1c2ccccc2Sc2ccccc21 | 109.0 | 4.7 | 12.0 | 6.6 | 23.2 | 136.0* | 138.0 | 26.0 | 109.0
Cc1ccc(NC(=O)C[n+]2cc(-c3ccccc3)n3c2CCC3)c(C)c1 | 92.0 | -2.3 | 3.0 | -2.6 | 8.8 | 101.0 | / | / | /
CS/C(N)=N/N=C/c1c(O)ccc2ccccc12 | 133.0* | -13.3 | 29.0 | 6.1 | 24.6 | 133.0 | 100.0 | -4.0 | 99.0
COc1nccnc1NS(=O)(=O)c1ccc(N)cc1 | 96.0 | -1.2 | -3.0 | 0.4 | / | 100.0 | / | / | /
COc1ccc(C2c3ccc4ccccc4c3Oc3ncn(CCO)c(=N)c32)cc1 (stereo unspecified) | 115.0 | -13.1 | 20.0 | 28.4 | 11.2 | 151.0* | 143.0 | 27.0 | 95.0
COC(=O)C1=C(C)N(Cc2ccc(C)cc2)C(=O)/C1=C\c1ccc(O)c(OC)c1 | 106.0 | -0.8 | 5.0 | -46.9 | 9.3 | 102.0 | / | / | /
CCC(=O)N1CCN(c2ccc(NC(=S)NC(=O)COc3ccccc3)cc2)CC1 | 103.0 | -2.6 | 6.0 | 1.2 | 22.9 | 105.0 | / | / | /
O=S(=O)([N-]c1nc2ccccc2nc1-n1cc[n+](Cc2ccccc2)c1)c1ccc(Br)cc1 | 99.0 | -2.9 | -2.0 | -1.3 | 3.0 | 96.0 | / | / | /
COc1ccc(CSc2nnc(-c3ccncc3)n2C)cc1F | 98.0 | -1.0 | 10.0 | 3.1 | 22.8 | 100.0 | / | / | /
O=C1S/C(=C/c2ccccc2)C(=O)N1CC(O)Cn1c2ccccc2c2ccccc21 (stereo unspecified) | 75.0*[inhibitor] | 14.3 | -1.0 | -9.3 | 17.2 | 91.0 | 89.0 | -6.0 | 81.0
COc1ccc(Cn2c(-c3ccc(OC)cc3)nc3ccccc32)cc1 | 98.0 | -0.9 | 2.0 | -7.0 | -11.4 | 97.0 | / | / | /
CC(C)=CCc1cc([C@@H]2CC(=O)c3ccc(O)c(CC=C(C)C)c3O2)ccc1O | 103.0 | -19.9 | 1.0 | 4.3 | 0.8 | 101.0 | / | / | /
Cc1cc(=O)n2[nH]c(Nc3cccc(Cl)c3)nc2n1 | / | 3.8 | / | -6.4 | 5.1 | / | / | / | /
COc1ccc(NC2c3ccccc3C(=O)N2Cc2ccc3c(c2)OCO3)cc1 (stereo unspecified) | 93.0 | -3.6 | -15.0 | 4.1 | 0.6 | 92.0 | / | / | /
COC(=O)CCc1c(C)c(C(=O)c2cc(OC)c(OC)c(OC)c2)c2ccccn12 | 101.0 | 1.5 | 1.0 | -2.5 | 7.3 | 103.0 | / | / | /
COc1cc(C(=O)NCC2CCCO2)cc(Br)c1OCc1ccccc1 (stereo unspecified) | / | -0.7 | / | 20.9 | 0.4 | / | / | / | /
C=C(C)c1cccc(C(C)(C)NC(=O)NCc2ccc(OC)cc2)c1 | 133.0* | -4.0 | 0.0 | 10.6 | -3.4 | 104.0 | 104.0 | 6.0 | 105.0
CC(/C=C/c1ccco1)=N\NC(=O)C(O)c1ccccc1 (stereo unspecified) | 133.0* | 12.4 | 0.0 | -3.4 | -4.6 | 110.0 | 104.0 | 11.0 | 99.0
NC(=O)CC(NC(=O)c1ccccc1)c1ccc(N2CCC(Br)CC2)c([N+](=O)[O-])c1 (stereo unspecified) | 77.0*[inhibitor] | -4.6 | -2.0 | -15.0 | -2.0 | 97.0 | 91.0 | -14.0 | 91.0
NC(=O)c1ccc(NC(=O)COC(=O)CCN2C(=O)c3ccccc3C2=O)cc1 | / | 4.2 | / | 9.8 | 25.7 | / | / | / | /
COc1ccc2c(c1)O[C@@H](c1ccc3c(c1)OCO3)[C@H](OC(=O)Nc1cc(OC)c(OC)c(OC)c1)C2=O | 96.0 | / | 2.0 | / | / | 93.0 | / | / | /
CC(Cc1ccccc1)NC(=O)c1ccc([N+](=O)[O-])cc1 (stereo unspecified) | 98.0 | 3.2 | 0.0 | 0.2 | -6.8 | 99.0 | / | / | /
Cc1cccc(N2CCN(C(=O)Cc3cn(C)c4ccccc34)CC2)c1C | 130.0* | -9.7 | 5.0 | -2.7 | 19.7 | 117.0 | 95.0 | -9.0 | 93.0
CCC[C@@H](CNC)NC[C@H](Cc1ccccc1)NCCCCc1ccccc1 | 104.0 | 4.8 | 8.0 | 36.5 | 17.8 | 154.0* | 146.0 | 27.0 | 106.0
CCOP(=O)(c1ccccc1)C(O)c1ccc([N+](=O)[O-])cc1 (stereo unspecified) | 99.0 | -7.4 | 3.0 | 1.0 | 24.1 | 100.0 | / | / | /
COC(=O)/C=C1\S/C(=N/N=C/c2ccccc2)NC1=O | 139.0* | -11.9 | 1.0 | -11.1 | 5.5 | 107.0 | 94.0 | -5.0 | 97.0
